Results reported in PubChem BioAssay (Tox21).
Values joined by “and” are separate entries in the source; they are usually repeats but may differ in a detail not shown here. Equal entries are not always repeated. Results filed as inconclusive are left out. A structure can be active in one record and inactive in another. Active and inactive are the calls of the source. The call rests on the fitted dose curve; in most records, active means well fitted curve in the direction sought with a large enough effect in the repeat runs; inconclusive means weak or mixed curves; inactive means no such curve, though single readings can be large; an effect the other way counts as inactive or inconclusive.

What was measured:
[1] = qHTS RealTime-Glo MT Cell Viability Assay in HepG2 cells - 40 hour (AID 1224870); further: nearly all actives have a fitted effect of over 50% in size; further: potency means the concentration at half of the fitted maximal effect
Outline: (§1)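 HepG2 cells (600/well) mixed with RealTime-Glo MT reagent, settled 5 h at 37 C/5% CO2 before compound addition. Nonlytic NanoLuc luminescence from viable-cell prosubstrate reduction read repeatedly during 40 h treatment at 37 C.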

[2] = A CellTox Green Cytotoxicity Assay to monitor cytotoxicity in HEK293 cells - 40 hour (AID 1224871); further: nearly all actives have a fitted effect of over 45% in size; further: potency means the concentration at half of the fitted maximal effect
Outline: (§2)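 Seeding of HEK293 cells together with cytotoxicity dye preceded a 5 h incubation at 37 C/5% CO2. Test compounds in DMSO were then added and fluorescence monitored across 40 h.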

[3] = qHTS RealTime-Glo MT Cell Viability Assay in HepG2 cells - 8 hour (AID 1224873); further: nearly all actives have a fitted effect of over 55% in size; further: potency means the concentration at half of the fitted maximal effect
Outline: as §1

[4] = A CellTox Green Cytotoxicity Assay to monitor cytotoxicity in HEK293 cells - 24 hour (AID 1224875); further: nearly all actives have a fitted effect of over 45% in size; further: potency means the concentration at half of the fitted maximal effect
Outline: as §2

[5] = A CellTox Green Cytotoxicity Assay to monitor cytotoxicity in HepG2 cells - 16 hour (AID 1224876); further: nearly all actives have a fitted effect of over 45% in size; further: potency means the concentration at half of the fitted maximal effect
Outline: (§3)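 Nonlytic assay: viable cells exclude the dye, so fluorescence scales with cell death. HepG2 at 600 cells/well, compounds added after 5 h, signal read across 40 h.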

[6] = qHTS RealTime-Glo MT Cell Viability Assay in HepG2 cells - 32 hour (AID 1224877); further: nearly all actives have a fitted effect of over 55% in size; further: potency means the concentration at half of the fitted maximal effect
Outline: (§4)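 HepG2 cells (600/well) were dispensed with RealTime-Glo reagents, incubated 5 h at 37 °C, then treated with compounds in DMSO for up to 40 h. Nonlytic NanoLuc luminescence reflecting viable cells was read at each stated time point.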

[7] = A CellTox Green Cytotoxicity Assay to monitor cytotoxicity in HepG2 cells - 24 hour (AID 1224878); further: nearly all actives have a fitted effect of over 45% in size; further: potency means the concentration at half of the fitted maximal effect
Outline: as §3

[8] = A CellTox Green Cytotoxicity Assay to monitor cytotoxicity in HepG2 cells - 40 hour (AID 1224879); further: nearly all actives have a fitted effect of over 40% in size; further: potency means the concentration at half of the fitted maximal effect
Outline: as §3

[9] = qHTS RealTime-Glo MT Cell Viability Assay in HEK293 cells - 0 hour (AID 1224880)
Outline: (§5)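 Tox21 screen in HEK293 using RealTime-Glo MT chemistry, with cells and reagent co-dispensed. Luminescence proportional to viable cell number was captured at intervals during 40 h compound exposure at 37 C.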

[10] = A CellTox Green Cytotoxicity Assay to monitor cytotoxicity in HEK293 cells - 32 hour (AID 1224881); further: nearly all actives have a fitted effect of over 40% in size; further: potency means the concentration at half of the fitted maximal effect
Outline: as §2

[11] = A CellTox Green Cytotoxicity Assay to monitor cytotoxicity in HepG2 cells - 0 hour (AID 1224882); further: nearly all actives have a fitted effect of over 35% in size
Outline: as §3

[12] = A CellTox Green Cytotoxicity Assay to monitor cytotoxicity in HepG2 cells - 32 hour (AID 1224883); further: nearly all actives have a fitted effect of over 50% in size; further: potency means the concentration at half of the fitted maximal effect
Outline: as §3

[13] = A CellTox Green Cytotoxicity Assay to monitor cytotoxicity in HEK293 cells - 8 hour (AID 1224884); further: nearly all actives have a fitted effect of over 35% in size; further: potency means the concentration at half of the fitted maximal effect
Outline: as §2

[14] = qHTS RealTime-Glo MT Cell Viability Assay in HepG2 cells - 16 hour (AID 1224885); further: nearly all actives have a fitted effect of over 50% in size; further: potency means the concentration at half of the fitted maximal effect
Outline: as §4

[15] = A CellTox Green Cytotoxicity Assay to monitor cytotoxicity in HEK293 cells - 16 hour (AID 1224888); further: nearly all actives have a fitted effect of over 35% in size
Outline: as §2

[16] = qHTS RealTime-Glo MT Cell Viability Assay in HepG2 cells - 0 hour (AID 1224889); further: nearly all actives have a fitted effect of over 50% in size
Outline: as §4

[17] = qHTS RealTime-Glo MT Cell Viability Assay in HEK293 cells - 8 hour (AID 1224887); further: nearly all actives have a fitted effect of over 50% in size; further: potency means the concentration at half of the fitted maximal effect
Outline: as §5

[18] = qHTS RealTime-Glo MT Cell Viability Assay in HEK293 cells - 16 hour (AID 1224872); further: nearly all actives have a fitted effect of over 50% in size; further: potency means the concentration at half of the fitted maximal effect
Outline: (§6)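 HEK293 cells seeded with NanoLuc/prosubstrate reagent, rested 5 h at 37 C, then dosed and kept at 37 C up to 40 h. Nonlytic real-time luminescence from viable cells read at 0, 8, 16, 24, 32 and 40 h.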

[19] = qHTS RealTime-Glo MT Cell Viability Assay in HEK293 cells - 40 hour (AID 1224874); details: RealTime-Glo luminescence; max response: stronger effect = lower value; further: nearly all actives have a fitted effect of over 50% in size; further: potency means the concentration at half of the fitted maximal effect
Outline: as §5

[20] = qHTS RealTime-Glo MT Cell Viability Assay in HEK293 cells - 24 hour (AID 1224886); further: nearly all actives have a fitted effect of over 50% in size; further: potency means the concentration at half of the fitted maximal effect
Outline: as §6
On the % scale 0 is the no-effect control and ±100 the full control effect.

C=COCC(C)C
inactive: Potency [1] | Potency [2] | Potency [3] | Potency [4] | Potency [5] | Potency [6] | Potency [7] | Potency [8] | Potency [9] | Potency [10] | Potency [11] | Potency [12] | Potency [13] | Potency [14] | Potency [15] | Potency [16]

CCCCN1CCCC1C(=O)Nc1c(C)cc(C)cc1C (configuration not stated)
inactive: Potency [1] | Potency [3] | Potency [6] | Potency [9] | Potency [14] | Potency [17] | Potency [16]
active: Potency [2] 16.9 µM | Potency [4] 15.1 µM | Potency [10] 16.9 µM | Potency [13] 15.1 µM

CCCCN(CCN(CCCC)C(=O)N1CCOCC1)C(=O)N1CCOCC1
inactive: Potency [1] | Potency [18] | Potency [3] | max response [19] -14% | Potency [4] | Potency [5] | Potency [7] | Potency [8] | Potency [9] | Potency [10] | Potency [11] | Potency [12] | Potency [13] | Potency [14] | Potency [20] | Potency [17] | Potency [15] | Potency [16]

FC(F)(F)c1ccccc1Cl
inactive: Potency [1] | Potency [18] | Potency [3] | max response [19] -1.41% | Potency [4] | Potency [5] | Potency [6] | Potency [7] | Potency [8] | Potency [9] | Potency [10] | Potency [11] | Potency [12] | Potency [13] | Potency [20] | Potency [17] | Potency [15] | Potency [16]

O=c1cc(-c2ccccc2)oc2ccc3ccccc3c12
active: Potency [5] 24.5 µM | Potency [7] 24.5 µM | Potency [8] 17.4 µM | Potency [12] 21.9 µM
inactive: Potency [1] | Potency [18] | Potency [3] | max response [19] -4.42% | Potency [4] | Potency [9] | Potency [11] | Potency [14] | Potency [20] | Potency [17] | Potency [16]

CC(C)C(O)(c1ccc(OC(F)(F)F)cc1)c1cncnc1 (configuration not stated)
inactive: Potency [1] | Potency [2] | Potency [3] | Potency [4] | Potency [5] | Potency [7] | Potency [8] | Potency [9] | Potency [10] | Potency [11] | Potency [12] | Potency [13] | Potency [17] | Potency [15] | Potency [16]

Cc1cc(C)c(N)cc1C
inactive: Potency [1] | Potency [18] | Potency [3] | Potency [4] | Potency [5] | Potency [6] | Potency [7] | Potency [8] | Potency [9] | Potency [10] | Potency [12] | Potency [14] | Potency [17] | Potency [15] | Potency [16]

Cc1cc(C)cc(N)c1
inactive: Potency [1] | Potency [18] | Potency [3] | max response [19] -4.23% | Potency [4] | Potency [5] | Potency [6] | Potency [7] | Potency [8] | Potency [9] | Potency [10] | Potency [11] | Potency [12] | Potency [13] | Potency [14] | Potency [20] | Potency [17] | Potency [15] | Potency [16]

CC(C)C[C@H](NC(=O)[C@H](CCc1ccccc1)NC(=O)CN1CCOCC1)C(=O)N[C@@H](Cc1ccccc1)C(=O)N[C@@H](CC(C)C)C(=O)[C@@]1(C)CO1
inactive: Potency [3] | Potency [4] | Potency [9] | Potency [11] | Potency [13] | Potency [17] | Potency [15] | Potency [16]
active: Potency [1] 0.0239 µM | Potency [2] 0.0756 µM | Potency [5] 10.7 µM | Potency [6] 26.8 nM | Potency [7] 0.268 µM | Potency [8] 0.0169 µM | Potency [10] 0.301 µM | Potency [12] 0.0239 µM | Potency [20] 67.4 nM

Cc1ccc2c(Br)cc(Br)c(O)c2n1
inactive: Potency [1] | Potency [18] | Potency [3] | Potency [4] | Potency [6] | Potency [7] | Potency [8] | Potency [9] | Potency [10] | Potency [11] | Potency [12] | Potency [13] | Potency [17] | Potency [15] | Potency [16]
active: Potency [19] 5.35 µM

CN1C(C(=O)Nc2ccccn2)=C(O)c2sccc2S1(=O)=O
inactive: Potency [1] | Potency [18] | Potency [3] | max response [19] 6.41% | Potency [4] | Potency [5] | Potency [6] | Potency [7] | Potency [8] | Potency [9] | Potency [10] | Potency [11] | Potency [12] | Potency [13] | Potency [14] | Potency [20] | Potency [17] | Potency [15] | Potency [16]

C=C(C)C(=O)OCCOCCOC(=O)C(=C)C
inactive: Potency [1] | Potency [18] | Potency [3] | max response [19] 1.33% | Potency [4] | Potency [6] | Potency [7] | Potency [8] | Potency [9] | Potency [10] | Potency [11] | Potency [12] | Potency [13] | Potency [20] | Potency [17] | Potency [16]

C[C@]12CC[C@@H]3c4ccc(O)cc4CC[C@H]3[C@@H]1CC[C@@H]2OC(=O)CCC1CCCC1
49 µM (active) and inactive: Potency [3] | Potency [14] | Potency [17]
43.6 µM (active) and inactive: Potency [20]
inactive: Potency [1] | Potency [9] | Potency [11] | Potency [13] | Potency [16]
54.9 µM (active) and inactive: Potency [6]
active: Potency [18] 49 µM | Potency [19] 43.6 µM | Potency [4] 54.9 µM | Potency [7] 49 µM and 23.9 µM | Potency [8] 54.9 µM and 26.8 µM | Potency [10] 54.9 µM | Potency [12] 49 µM and 23.9 µM

NC1[C@H]2CN(c3nc4c(cc3F)c(=O)c(C(=O)O)cn4-c3ccc(F)cc3F)C[C@@H]12 (some centres not stated)
inactive: Potency [1] | Potency [18] | Potency [3] | max response [19] -27.4% | Potency [7] | Potency [8] | Potency [9] | Potency [10] | Potency [11] | Potency [12] | Potency [14] | Potency [20] | Potency [17] | Potency [16]

O=C1Cc2cc(Cl)ccc2N1
inactive: Potency [1] | Potency [2] | Potency [3] | Potency [4] | Potency [5] | Potency [6] | Potency [8] | Potency [9] | Potency [10] | Potency [11] | Potency [12] | Potency [13] | Potency [14] | Potency [20] | Potency [15] | Potency [16]
